Laboratory results taken from PubChem BioAssay (Tox21).
Results filed as inconclusive are left out. Activity calls are given as the source filed them. Unless noted, calls follow the shape of the dose curve; as a rule, active = well fitted curve in the direction sought with a large enough effect in the repeat runs; inconclusive = weak or mixed curves; inactive = no such curve, though single readings can be large; an effect the other way counts as inactive or inconclusive.

What was measured:
[1] = biological target: Luciferin 4-monooxygenase (Photinus pyralis) (UniProt P08659); assay: qHTS assay to identify small molecule inhibitors of firefly luciferase (AID 1224835); also: nearly all actives have a fitted effect of over 25% in size
In short: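 Quantitative HTS format; KM concentrations of both substrates. Purified P. pyralis FLuc activity quantified from luminescence images.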

[2] = qHTS assay to identify small molecule agonists of the constitutive androstane receptor (CAR) signaling pathway - cell viability counter screen (AID 1224836); also: nearly all actives have a fitted effect of over 45% in size
In short: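 Using CellTiter-Fluor, viability of HepG2 cells harbouring hCAR and CYP2B6-2.2kb was measured following 23 h incubation with a 15-concentration compound series plus PK11195 (0.75 uM final).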

[3] = qHTS assay to identify small molecule antagonists of the constitutive androstane receptor (CAR) signaling pathway - cell viability counter screen (AID 1224837); also: nearly all actives have a fitted effect of over 45% in size
In short: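 HepG2 cells stably carrying hCAR and CYP2B6-2.2kb reporter, stimulated with 50 nM CITCO and compounds at 15 concentrations for 23 h at 37 C. Viability measured by CellTiter-Fluor fluorescence.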

[4] = biological target: Nuclear receptor subfamily 1 group I member 3 (Homo sapiens) (UniProt Q14994); assay: qHTS assay to identify small molecule antagonists of the constitutive androstane receptor (CAR) signaling pathway (AID 1224838); also: nearly all actives have a fitted effect of over 40% in size
In short: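 HepG2 cells stably carrying hCAR and a CYP2B6-2.2kb luciferase reporter, seeded 4 hrs before compound (15 concentrations). Stimulated with 50 nM CITCO for 24 hr at 37 C. ONE-Glo luminescence read after 30 min at room temperature.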

[5] = biological target: Nuclear receptor subfamily 1 group I member 3 (Homo sapiens) (UniProt Q14994); assay: qHTS assay to identify small molecule agonists of the constitutive androstane receptor (CAR) signaling pathway (AID 1224839); also: nearly all actives have a fitted effect of over 15% in size
In short: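 Double-stable HepG2 cells (hCAR, CYP2B6-2.2kb) seeded 4 h before compound addition. Exposure 24 h with 0.75 uM PK11195 final. Luciferase detected by ONE-Glo.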

[6] = qHTS assay to identify small molecule antagonists of the estrogen related receptor signaling pathway with the pleiotropic PPARgamma coactivator (PGC) from Tox21 10K library - cell viability counter screen (AID 1224840; active = well fitted cell-killing curve with a large enough effect in the repeat runs, not every such curve was filed as active; also: nearly all actives have a fitted effect of over 40% in size)
In short: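 PGC/ERR cells (2,000/well) plated 6 h, then compound-treated for 17.5 h at 37 C. Viability measured by CellTiter-Fluor fluorescence after 30 min at 37 C, multiplexed with the pathway assay.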

[7] = qHTS assay to identify small molecule agonists of the estrogen related receptor signaling pathway with the pleiotropic PPARgamma coactivator (PGC) from Tox21 10K library (AID 1224842); also: nearly all actives have a fitted effect of over 15% in size
In short: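 PGC/ERR reporter cells (NTP line) were seeded 2,000 per well, rested 6 h at 37 C/5% CO2, then pin-dosed with compounds in DMSO for 18 h at 37 C; luciferase read by One-Glo luminescence after 30 min at room temperature.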

[8] = biological target: Thyrotropin receptor (Homo sapiens) (UniProt P16473); assay: qHTS assay to identify small molecule agonists of the thyroid stimulating hormone receptor (TSHR) signaling pathway (AID 1224843; calls by dose curve; also: nearly all actives have a fitted effect of over 45% in size)
In short: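 Cell line HEK293 with TSHR; density 800/well. Exposure 30 min RT. Readout HTRF cAMP (cAMP-d2/anti-cAMP-cryptate), 1 h RT before reading.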

[9] = qHTS assay to identify small molecule agonists of the hypoxia (HIF-1) signaling pathway - cell viability counter screen (AID 1224844; calls by dose curve; also: nearly all actives have a fitted effect of over 50% in size)
In short: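 HRE-bla ME-180 cells, 2,000/well in 0.5% dialyzed FBS medium, treated 17 h at 37C with compounds. Viability read in the same wells as the bla reporter, by CellTiter-Glo luminescence after 30 min at room temperature.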

[10] = qHTS assay to identify small molecule agonists of the hypoxia (HIF-1) signaling pathway (AID 1224846; active = well fitted activation curve with a large enough effect in the signal ratio in the repeat runs, not every such curve was filed as active; the % refers to the signal ratio)
In short: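 HRE-bla ME-180 beta-lactamase reporter cells in medium with 0.5% dialyzed FBS, pre-incubated 5 h then exposed to compounds 17 h at 37C, 5% CO2; reporter induction read with CCF4-AM FRET substrate.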

[11] = qHTS assay to identify small molecule agonists of H2AX - cell viability counter screen (AID 1224847; calls by dose curve; also: top concentration of the series differs between compounds; nearly all actives have a fitted effect of over 30% in size)
In short: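 Quantitative HTS viability measurement: CHO-K1 wild-type cells in serum (10% FBS) medium, short 3 hr drug exposure at 37C with 0.76% DMSO, CellTiter-Glo luminescent detection.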

[12] = qHTS assay to identify small molecule antagonists of the estrogen related receptor (ERR) signaling pathway from Tox21 library (AID 1224848); also: nearly all actives have a fitted effect of over 50% in size
In short: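 Screening used an ERR reporter line supplied by NTP, exposed for 18 h at 37 C to library compounds delivered in DMSO. Signal was luciferase luminescence developed with ONE-Glo at room temperature for 30 min.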

[13] = qHTS assay to identify small molecule agonists of the estrogen related receptor (ERR) signaling pathway from Tox21 library (AID 1224849; calls by dose curve; also: nearly all actives have a fitted effect of over 15% in size); details: ERR reporter cell line, ONE-Glo luciferase, 18 h; at 92.4 µM (top of the series) unless noted
In short: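 ERR reporter cells (NTP line) pre-incubated 6 hours at 37 C, then exposed to compounds for 18 hours at 37 C. ONE-Glo luciferase luminescence was read after 30 minutes at room temperature.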

[14] = qHTS RealTime-Glo MT Cell Viability Assay in HepG2 cells - 24 hour (AID 1224867); also: nearly all actives have a fitted effect of over 50% in size
In short: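 Cell number in HepG2 cultures estimated from NanoLuc luminescence generated by metabolic reduction of a prosubstrate by living cells. The homogeneous, nonlytic format allowed repeated reads at 0, 8, 16, 24, 32 and 40 h of compound exposure.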

[15] = A CellTox Green Cytotoxicity Assay to monitor cytotoxicity in HEK293 cells - 0 hour (AID 1224869); also: nearly all actives have a fitted effect of over 50% in size
In short: (§1)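 HEK293 cells, 600/well, were preincubated 5 hours and then exposed to compounds at 37 C for up to 40 hours. A cell-impermeant cyanine dye staining dead-cell DNA was read by fluorescence at 0, 8, 16, 24, 32 and 40 h time points.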

[16] = qHTS RealTime-Glo MT Cell Viability Assay in HepG2 cells - 40 hour (AID 1224870); also: nearly all actives have a fitted effect of over 50% in size
In short: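 HepG2 cells mixed with RealTime-Glo MT reagents (NanoLuc plus cell-permeant prosubstrate) were seeded at 600 cells/well, incubated 5 h at 37 C/5% CO2, then pinned with compounds in DMSO; nonlytic luminescence tracked viability during 40 h treatment.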

[17] = A CellTox Green Cytotoxicity Assay to monitor cytotoxicity in HEK293 cells - 40 hour (AID 1224871); also: nearly all actives have a fitted effect of over 45% in size
In short: as §1

[18] = qHTS assay to identify small molecule agonists of H2AX (AID 1224845; active = well fitted activation curve with a large enough effect in the signal ratio in the repeat runs, not every such curve was filed as active; the % refers to the signal ratio)
In short: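 Wild-type CHO-K1 cells plated overnight, then exposed 3 hr at 37C to compounds at 15 concentrations (0.76% DMSO). Lysed, then HTRF anti-pH2AX(S139)-cryptate/anti-H2AX-d2 detection after 24 hr at room temperature; emissions 665 and 620 nm.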

[19] = qHTS RealTime-Glo MT Cell Viability Assay in HEK293 cells - 32 hour (AID 1224868)
In short: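 Homogeneous bioluminescent viability format in HEK293 cells (600 cells/well). Following 5 h at 37 C/5% CO2, 23 nL compound was pintooled; the signal was measured repeatedly during 40 h incubation.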
% is scaled to controls: 0 for no effect and ±100 for the full control effect.

Chain of Luciferin 4-monooxygenase (Photinus pyralis) (P08659 whole entry, looked up): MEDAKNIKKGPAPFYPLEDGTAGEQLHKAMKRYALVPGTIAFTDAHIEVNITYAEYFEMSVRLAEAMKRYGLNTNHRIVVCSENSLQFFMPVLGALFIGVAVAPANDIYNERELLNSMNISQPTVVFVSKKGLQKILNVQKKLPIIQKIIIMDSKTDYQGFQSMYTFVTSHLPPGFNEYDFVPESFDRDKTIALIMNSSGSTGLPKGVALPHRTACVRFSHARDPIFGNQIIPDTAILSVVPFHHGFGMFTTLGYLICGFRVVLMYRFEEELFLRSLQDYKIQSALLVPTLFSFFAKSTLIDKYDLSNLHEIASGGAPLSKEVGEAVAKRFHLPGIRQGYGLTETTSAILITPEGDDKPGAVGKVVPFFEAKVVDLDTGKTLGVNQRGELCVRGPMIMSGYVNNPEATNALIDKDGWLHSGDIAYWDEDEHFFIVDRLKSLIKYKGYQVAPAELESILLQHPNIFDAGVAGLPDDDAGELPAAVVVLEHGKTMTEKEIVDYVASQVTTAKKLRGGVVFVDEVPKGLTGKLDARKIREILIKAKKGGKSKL
Chain of Thyrotropin receptor (Homo sapiens) (P16473 whole entry, looked up): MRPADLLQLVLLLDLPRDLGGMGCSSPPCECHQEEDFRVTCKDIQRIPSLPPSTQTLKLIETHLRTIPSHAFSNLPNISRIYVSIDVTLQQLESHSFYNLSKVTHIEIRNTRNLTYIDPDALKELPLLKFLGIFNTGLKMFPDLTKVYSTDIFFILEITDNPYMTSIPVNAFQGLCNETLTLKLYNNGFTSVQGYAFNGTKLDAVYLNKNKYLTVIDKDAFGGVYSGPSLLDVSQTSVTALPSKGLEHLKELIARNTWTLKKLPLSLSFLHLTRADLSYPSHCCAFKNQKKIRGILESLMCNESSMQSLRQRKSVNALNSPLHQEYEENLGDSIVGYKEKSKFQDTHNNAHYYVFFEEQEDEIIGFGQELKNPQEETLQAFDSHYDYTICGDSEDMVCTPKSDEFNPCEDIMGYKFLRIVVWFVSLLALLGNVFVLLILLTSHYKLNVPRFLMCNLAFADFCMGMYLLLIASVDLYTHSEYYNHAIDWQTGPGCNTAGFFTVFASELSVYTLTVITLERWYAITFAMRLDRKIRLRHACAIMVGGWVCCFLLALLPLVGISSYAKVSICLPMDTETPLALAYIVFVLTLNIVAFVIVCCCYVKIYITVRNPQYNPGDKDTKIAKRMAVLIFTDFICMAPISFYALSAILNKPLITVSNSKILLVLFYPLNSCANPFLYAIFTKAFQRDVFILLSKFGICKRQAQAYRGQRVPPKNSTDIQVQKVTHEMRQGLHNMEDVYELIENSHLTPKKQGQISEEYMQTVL
Chain of Nuclear receptor subfamily 1 group I member 3 (Homo sapiens) (Q14994 whole entry, looked up): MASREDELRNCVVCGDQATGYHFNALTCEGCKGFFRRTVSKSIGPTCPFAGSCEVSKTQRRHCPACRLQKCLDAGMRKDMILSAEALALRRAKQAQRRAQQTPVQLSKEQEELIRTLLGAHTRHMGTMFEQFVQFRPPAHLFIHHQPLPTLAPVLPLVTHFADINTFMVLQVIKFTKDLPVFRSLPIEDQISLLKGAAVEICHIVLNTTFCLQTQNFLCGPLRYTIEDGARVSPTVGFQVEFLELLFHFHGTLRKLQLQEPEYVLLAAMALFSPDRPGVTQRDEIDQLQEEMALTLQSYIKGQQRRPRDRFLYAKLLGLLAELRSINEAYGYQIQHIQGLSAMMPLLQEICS

CCOP(=S)(OCC)SCS(=O)(=O)CC
inactive: Potency [1] | Potency [2] | Potency [3] | Potency [4] | Potency [5] | Potency [6] | Potency [7] | Potency [8] | Potency [9] | outcome [10] | Potency [11] | Potency [12] | activity change, positive = activation [13] -5.31% | Potency [14] | Potency [15] | Potency [16] | Potency [17]

O=C(O)COc1nc(Cl)c(Cl)cc1Cl
inactive: Potency [1] | Potency [2] | Potency [3] | Potency [4] | Potency [5] | Potency [6] | Potency [8] | Potency [9] | Potency [18] | outcome [10] | Potency [11] | Potency [14] | Potency [16]

N#CCCSCCC#N
inactive: Potency [1] | Potency [2] | Potency [3] | Potency [4] | Potency [5] | Potency [6] | Potency [8] | Potency [9] | Potency [18] | outcome [10] | Potency [11] | Potency [14] | Potency [15] | Potency [16]

CC(C)CBr
inactive: Potency [1] | Potency [2] | Potency [3] | Potency [4] | Potency [5] | Potency [6] | Potency [7] | Potency [8] | Potency [9] | Potency [18] | outcome [10] | Potency [11] | Potency [12] | activity change, positive = activation [13] 2.25% | Potency [14] | Potency [19] | Potency [15] | Potency [16] | Potency [17]
